# Reference: PubChem BioAssay AID623994 (NMMLSC, 2012)
# Potency and affinity values are given separately. A number with no mark means an inactive call. The source made the active and inactive calls.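 The calls were made as follows: active = compounds whose fitted concentration for half the maximal dye retention is below 100 µM; inactive = the rest.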
# Biological target: Multidrug resistance protein CDR2 (Candida albicans (strain SC5314 / ATCC MYA-2876)) (UniProt P78595)
# Assay: blockers of Nile Red efflux by Candida CDR2 – S. cerevisiae AD1-8u, singleplex, Cherry Pick2 set, dose response (AID 623994)
# Details: S. cerevisiae AD1-8u expressing CaCDR2, Nile Red efflux; series mostly up to 100 µM; Nile Red retention, efflux inhibition: at the top concentration
# Sequence of Multidrug resistance protein CDR2 (Candida albicans (strain SC5314 / ATCC MYA-2876)) (P78595 whole entry, looked up): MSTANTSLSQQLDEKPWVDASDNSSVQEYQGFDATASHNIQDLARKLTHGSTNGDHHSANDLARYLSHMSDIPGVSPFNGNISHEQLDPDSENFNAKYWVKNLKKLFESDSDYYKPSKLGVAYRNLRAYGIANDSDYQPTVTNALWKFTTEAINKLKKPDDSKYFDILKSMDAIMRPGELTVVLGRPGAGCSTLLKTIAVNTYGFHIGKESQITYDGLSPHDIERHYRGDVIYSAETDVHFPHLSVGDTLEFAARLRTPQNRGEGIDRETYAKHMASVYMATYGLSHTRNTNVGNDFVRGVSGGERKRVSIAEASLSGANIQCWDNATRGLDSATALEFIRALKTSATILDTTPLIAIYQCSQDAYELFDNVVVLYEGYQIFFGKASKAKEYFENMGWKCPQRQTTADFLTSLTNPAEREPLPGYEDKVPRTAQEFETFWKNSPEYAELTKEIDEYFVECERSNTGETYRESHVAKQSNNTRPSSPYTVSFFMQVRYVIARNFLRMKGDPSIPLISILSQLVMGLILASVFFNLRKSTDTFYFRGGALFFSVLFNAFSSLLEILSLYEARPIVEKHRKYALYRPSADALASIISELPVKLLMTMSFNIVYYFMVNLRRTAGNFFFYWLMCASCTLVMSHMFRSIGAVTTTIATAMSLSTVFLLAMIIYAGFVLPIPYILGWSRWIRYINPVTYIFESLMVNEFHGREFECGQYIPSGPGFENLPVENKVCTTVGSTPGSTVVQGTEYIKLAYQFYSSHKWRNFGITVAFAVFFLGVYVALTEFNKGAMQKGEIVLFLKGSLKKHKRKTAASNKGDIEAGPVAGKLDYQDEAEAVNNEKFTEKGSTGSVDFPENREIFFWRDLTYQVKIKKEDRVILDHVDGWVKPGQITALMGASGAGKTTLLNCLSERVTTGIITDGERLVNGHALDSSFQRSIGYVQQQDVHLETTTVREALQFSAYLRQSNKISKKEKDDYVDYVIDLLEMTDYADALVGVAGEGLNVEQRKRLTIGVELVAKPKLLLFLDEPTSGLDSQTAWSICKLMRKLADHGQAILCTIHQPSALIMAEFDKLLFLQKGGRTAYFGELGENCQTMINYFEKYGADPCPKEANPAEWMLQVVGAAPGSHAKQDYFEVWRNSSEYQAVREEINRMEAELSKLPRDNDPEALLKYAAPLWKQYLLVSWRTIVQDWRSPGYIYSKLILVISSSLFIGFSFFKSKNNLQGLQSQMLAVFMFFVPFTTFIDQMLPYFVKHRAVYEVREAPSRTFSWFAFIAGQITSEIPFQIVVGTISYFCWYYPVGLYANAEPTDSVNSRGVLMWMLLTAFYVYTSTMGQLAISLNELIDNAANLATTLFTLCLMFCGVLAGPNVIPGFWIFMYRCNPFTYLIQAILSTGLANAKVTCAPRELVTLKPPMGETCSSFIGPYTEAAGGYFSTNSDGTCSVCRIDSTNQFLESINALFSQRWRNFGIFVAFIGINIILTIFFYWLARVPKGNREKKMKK
Structure (SMILES),"Nile Red retention, efflux inhibition",outcome
O=C(C1CCC(CNc2nc(=S)[nH]c3ccccc23)CC1)N1CCN(c2ccc(F)cc2)CC1 (centres undefined),-7.48%,–
CCC(=O)N1CCN(c2ccc(Cl)cc2NC(=O)c2ccc3c(c2)OCCO3)CC1,-3.15%,–
COc1ccccc1C(=O)OCCc1ccccc1,-1.49%,–
CCOc1cccc2sc(NC(=O)c3ccc(Br)s3)nc12,-2.33%,–
CCCCN1Cc2cc(C(=O)c3cc(OC)ccc3O)cnc2NC1=O,12.2%,–
O=C(NCCc1ccc(Cl)cc1)C1CCC(CNc2nc(=S)[nH]c3ccccc23)CC1 (centres undefined),-2.27%,–
Cc1ccc(O)c(C(=O)c2cnc3c(c2)CN(CCC(C)C)C(=O)N3)c1,–,inactive
C[C@@]12C(=O)Nc3ccc(Cl)cc3C(=O)N1[C@H]1c3cc(Cl)ccc3OC[C@@H]1[C@@H]2c1ccccc1,-9.04%,–
C[C@H](CO)N1C[C@H](C)[C@@H](CN(C)S(=O)(=O)c2ccccc2)Oc2c(NC(=O)Nc3ccccc3)cccc2C1=O,-1.33%,–
CCO[C@@H]1OC(C(=O)Nc2ccccc2)=C[C@H](c2ccccc2)[C@H]1CCCO,-2.72%,–
COc1ccc(N2CCN(C(=O)C3CCCN(c4ncnc5c4nc4n5CCCCC4)C3)CC2)cc1 (centres undefined),0.54%,–
O=C(c1ccc2c(c1)OCO2)N1CCC2(CC1)Oc1ccc(F)cc1C(=O)C21CC(c2ccc(Cl)cc2)=NO1 (centres undefined),-1.29%,–
O=C(C1CCCN(c2ncnc3c2nc2n3CCCCC2)C1)N1CCN(c2ccccc2F)CC1 (centres undefined),-3.71%,–
Cc1noc(C)c1C(=O)N1CCC2(CC1)Oc1ccc(F)cc1C(=O)C21CC(c2ccc(Cl)cc2)=NO1 (centres undefined),-7.48%,–
COc1cccc(-c2sc3ccc(OC)cc3c2-c2ccc(OCCN3CCOCC3)cc2)c1,2.95%,–
Cc1ccc(C2CC(c3ccccc3)=NN2c2ccc(S(N)(=O)=O)cc2)cc1 (centres undefined),-8.26%,–
CCCCNC(=O)C1CCC(CNc2nc(=S)[nH]c3ccccc23)CC1 (centres undefined),-0.88%,–
COc1ccc(C2CC(c3ccccc3)=NN2c2ccc(S(N)(=O)=O)cc2)cc1 (centres undefined),-3.68%,–
Cc1cccc2sc(N(CCCN(C)C)C(=O)c3ccc(Cl)s3)nc12,201%,–
CC1CN(c2nc3ccccc3nc2C(C#N)C(=O)NCc2ccc3c(c2)OCO3)CC(C)O1 (centres undefined),–,inactive
COc1ccc([C@H]2CC(=O)C=C(c3ccnc4ccc(Cl)cc34)C2)cc1,0.18%,–
O=C(Nc1ccccc1)C1=C[C@@H](c2ccc(Br)cc2)C[C@@H](OCCCCO)O1,10.3%,–
Cc1ccc(O)c(C(=O)c2cnc3c(c2)CN(C)C(=O)N3)c1,-6.05%,–
O=C(CSc1nnc(Cc2cccs2)n1Cc1ccco1)Nc1cccc(Cl)c1,-4.45%,–
COc1ccc(S(=O)(=O)N(C)C[C@H]2Oc3c(NC(=O)NC4CCCCC4)cccc3C(=O)N([C@H](C)CO)C[C@@H]2C)cc1,6.17%,–
Cc1cccc(C2CC(c3ccccc3)=NN2c2ccc(S(N)(=O)=O)cc2)c1 (centres undefined),-7.15%,–
COc1ccc(CNC(=O)C(C#N)c2nc3ccccc3nc2N2CCCC2)cc1 (centres undefined),-1.94%,–
O=C(C1CCCN(c2ncnc3c2nc2n3CCCCC2)C1)N1CCN(c2ccccc2)CC1 (centres undefined),-1.78%,–
COc1cc(OC)c2c(-c3ccccc3)cc(=O)oc2c1C(CCN1CCCC(C)C1)c1ccc(N(C)C)cc1 (centres undefined),137%,–
